Experimental findings from PMC7862700, “An all-to-all approach to the identification of sequence-specific readers for epigenetic DNA modifications on cytosine” are described below.

Common to all, as to assay: DAPPL (digital affinity profiling via proximity ligation, sequencing); 10 mM Tris-HCl pH 7.5, 50 mM NaCl, 1 mM DTT, 4% glycerol, room temperature, 30 min; GST-TFs on glutathione beads, 16-mer random dsDNA library, 0.1% formaldehyde crosslink after washing; high values mean tight binding
What all share (conditions): protein: recombinant; tags: N-terminal GST; dsDNA, one strand shown

One test deals with T1, ELK1 (Homo sapiens, UniProt P19419 1-428).
T1 sequence: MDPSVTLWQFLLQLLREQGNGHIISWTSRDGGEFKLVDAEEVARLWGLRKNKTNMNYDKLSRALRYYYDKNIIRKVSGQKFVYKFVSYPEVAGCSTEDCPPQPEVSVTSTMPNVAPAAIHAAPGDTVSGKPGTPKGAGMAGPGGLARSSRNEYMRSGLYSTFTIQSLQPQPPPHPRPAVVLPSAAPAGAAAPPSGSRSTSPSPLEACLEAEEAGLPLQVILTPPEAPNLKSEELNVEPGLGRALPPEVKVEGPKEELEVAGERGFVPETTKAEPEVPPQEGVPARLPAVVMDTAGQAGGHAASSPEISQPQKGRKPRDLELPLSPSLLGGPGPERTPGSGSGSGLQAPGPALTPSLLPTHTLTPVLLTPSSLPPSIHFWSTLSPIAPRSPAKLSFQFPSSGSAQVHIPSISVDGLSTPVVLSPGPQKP
In a few lines: (§1)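 GST fusions of human transcription factors were expressed in yeast and captured with glutathione beads. Once given DNA barcodes and pooled alongside a tag-only sample, they were incubated for 30 min at room temperature with 200 nmole of a random double-stranded 16-mer DNA library in Tris/NaCl/DTT/glycerol buffer, then washed, crosslinked (0.1% formaldehyde), proximity-ligated, PCR-amplified and sequenced on an Illumina NextSeq500. The binding signal of each hexamer is its read frequency for a factor divided by its frequency for the tag-only sample.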

Another test addresses T2, GABPA (Homo sapiens, UniProt Q06546 1-454).
T2 sequence: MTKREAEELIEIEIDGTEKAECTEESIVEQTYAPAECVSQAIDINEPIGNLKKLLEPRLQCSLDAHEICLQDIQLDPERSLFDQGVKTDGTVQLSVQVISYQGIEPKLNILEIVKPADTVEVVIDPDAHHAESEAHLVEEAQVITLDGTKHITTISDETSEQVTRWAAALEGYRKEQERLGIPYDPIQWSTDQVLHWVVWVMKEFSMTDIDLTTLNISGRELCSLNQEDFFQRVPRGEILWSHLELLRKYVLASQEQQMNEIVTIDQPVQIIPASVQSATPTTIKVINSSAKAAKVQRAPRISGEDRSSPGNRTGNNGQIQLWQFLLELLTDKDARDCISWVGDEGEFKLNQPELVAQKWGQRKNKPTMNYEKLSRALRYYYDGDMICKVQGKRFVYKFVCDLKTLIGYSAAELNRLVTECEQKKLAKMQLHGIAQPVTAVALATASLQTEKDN
In a few lines: as §1

In the next test the target is T3, ERG (Homo sapiens, UniProt P11308 1-479).
T3 sequence: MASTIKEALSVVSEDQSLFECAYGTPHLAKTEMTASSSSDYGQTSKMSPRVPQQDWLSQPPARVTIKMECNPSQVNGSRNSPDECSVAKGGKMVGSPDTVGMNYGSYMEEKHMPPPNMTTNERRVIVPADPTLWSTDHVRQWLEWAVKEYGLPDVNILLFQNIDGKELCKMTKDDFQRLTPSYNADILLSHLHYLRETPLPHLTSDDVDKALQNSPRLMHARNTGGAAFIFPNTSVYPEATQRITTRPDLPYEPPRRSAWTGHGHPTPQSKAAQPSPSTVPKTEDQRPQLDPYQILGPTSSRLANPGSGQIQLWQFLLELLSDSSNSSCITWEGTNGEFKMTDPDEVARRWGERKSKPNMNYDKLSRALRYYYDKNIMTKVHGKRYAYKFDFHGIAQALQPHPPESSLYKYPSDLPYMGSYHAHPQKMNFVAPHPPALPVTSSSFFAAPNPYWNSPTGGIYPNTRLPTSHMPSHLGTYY
The method in brief: as §1

A further test has as its target ELF1 (Homo sapiens, UniProt P32519 1-619). The method in brief:
as §1

A further test concerns the target T4, EHF (Homo sapiens, UniProt Q9NZC4 1-300).
T4 sequence: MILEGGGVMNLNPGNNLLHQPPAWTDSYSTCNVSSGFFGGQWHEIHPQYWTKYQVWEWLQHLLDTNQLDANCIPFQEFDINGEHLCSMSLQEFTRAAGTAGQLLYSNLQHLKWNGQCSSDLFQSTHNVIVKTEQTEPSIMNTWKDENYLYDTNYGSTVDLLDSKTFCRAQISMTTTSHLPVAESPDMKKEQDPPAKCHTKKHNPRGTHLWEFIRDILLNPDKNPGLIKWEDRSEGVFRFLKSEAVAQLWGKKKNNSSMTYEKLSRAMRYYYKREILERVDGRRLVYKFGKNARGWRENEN
In a few lines:
as §1

The next test concerns the target SPIB (Homo sapiens, UniProt Q01892 1-262). In a few lines: as §1
The target of the next test is T5, FEV (Homo sapiens, UniProt Q99581 1-238).
T5 sequence: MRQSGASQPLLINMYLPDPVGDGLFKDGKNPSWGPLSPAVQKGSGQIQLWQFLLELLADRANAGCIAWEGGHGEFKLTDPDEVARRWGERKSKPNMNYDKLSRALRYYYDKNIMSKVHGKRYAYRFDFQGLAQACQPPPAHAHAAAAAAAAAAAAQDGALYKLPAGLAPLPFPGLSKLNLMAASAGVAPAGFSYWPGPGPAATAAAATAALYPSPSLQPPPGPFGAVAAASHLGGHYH
In a few lines:
as §1

The next test has as its target ETV5 (Homo sapiens, UniProt P41161 1-510). In a few lines:
as §1

The next test deals with ELF4 (Homo sapiens, UniProt Q99607 1-663). In a few lines:
as §1

The target of a further test is T6, ELK4 (Homo sapiens, UniProt P28324-2 1-405).
T6 sequence: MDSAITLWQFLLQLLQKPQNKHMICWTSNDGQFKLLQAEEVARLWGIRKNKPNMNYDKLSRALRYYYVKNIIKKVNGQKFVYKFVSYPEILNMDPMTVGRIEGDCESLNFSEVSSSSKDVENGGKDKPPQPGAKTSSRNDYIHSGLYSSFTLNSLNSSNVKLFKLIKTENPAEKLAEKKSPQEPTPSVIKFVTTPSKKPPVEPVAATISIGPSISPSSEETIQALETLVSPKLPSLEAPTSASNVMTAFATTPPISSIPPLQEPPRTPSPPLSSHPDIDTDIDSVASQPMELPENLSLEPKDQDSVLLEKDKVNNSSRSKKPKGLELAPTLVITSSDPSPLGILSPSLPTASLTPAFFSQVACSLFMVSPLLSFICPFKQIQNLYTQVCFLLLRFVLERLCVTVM
The method in brief: as §1

Another test concerns the target T7, ETV2 (Homo sapiens, UniProt O00321 1-342).
T7 sequence: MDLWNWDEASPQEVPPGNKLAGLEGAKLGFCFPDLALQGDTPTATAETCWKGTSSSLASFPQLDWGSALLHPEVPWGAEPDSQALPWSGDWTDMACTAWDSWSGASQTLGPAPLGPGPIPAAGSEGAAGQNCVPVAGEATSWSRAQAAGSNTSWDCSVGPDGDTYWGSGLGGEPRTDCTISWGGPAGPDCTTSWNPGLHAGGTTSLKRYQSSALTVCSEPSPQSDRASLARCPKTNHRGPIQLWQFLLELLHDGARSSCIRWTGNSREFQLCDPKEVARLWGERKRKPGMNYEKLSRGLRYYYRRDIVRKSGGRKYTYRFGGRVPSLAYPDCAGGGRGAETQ
The method in brief: as §1

The next test concerns the target ETV1 (Homo sapiens, UniProt P50549 1-477). In a few lines: as §1
In the next test the target is T8, ERF (Homo sapiens, UniProt P50548 1-548).
T8 sequence: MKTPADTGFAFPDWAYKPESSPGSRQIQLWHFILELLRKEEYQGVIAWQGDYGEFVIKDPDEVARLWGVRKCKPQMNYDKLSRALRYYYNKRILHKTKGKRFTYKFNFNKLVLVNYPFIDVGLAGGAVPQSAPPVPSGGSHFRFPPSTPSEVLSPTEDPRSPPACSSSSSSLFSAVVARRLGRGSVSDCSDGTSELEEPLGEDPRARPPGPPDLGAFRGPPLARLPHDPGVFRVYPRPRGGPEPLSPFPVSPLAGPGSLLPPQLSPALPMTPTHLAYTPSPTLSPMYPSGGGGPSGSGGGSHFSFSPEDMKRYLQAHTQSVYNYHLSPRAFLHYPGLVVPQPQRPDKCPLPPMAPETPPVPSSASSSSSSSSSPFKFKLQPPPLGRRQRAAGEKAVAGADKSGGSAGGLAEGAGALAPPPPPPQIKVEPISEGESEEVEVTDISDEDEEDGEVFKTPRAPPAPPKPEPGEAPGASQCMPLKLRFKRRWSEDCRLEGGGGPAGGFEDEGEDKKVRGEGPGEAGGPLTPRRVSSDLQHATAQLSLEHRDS
The method in brief: as §1

A further test concerns the target T9, ETV3L (Homo sapiens, UniProt Q6ZN32 1-361).
T9 sequence: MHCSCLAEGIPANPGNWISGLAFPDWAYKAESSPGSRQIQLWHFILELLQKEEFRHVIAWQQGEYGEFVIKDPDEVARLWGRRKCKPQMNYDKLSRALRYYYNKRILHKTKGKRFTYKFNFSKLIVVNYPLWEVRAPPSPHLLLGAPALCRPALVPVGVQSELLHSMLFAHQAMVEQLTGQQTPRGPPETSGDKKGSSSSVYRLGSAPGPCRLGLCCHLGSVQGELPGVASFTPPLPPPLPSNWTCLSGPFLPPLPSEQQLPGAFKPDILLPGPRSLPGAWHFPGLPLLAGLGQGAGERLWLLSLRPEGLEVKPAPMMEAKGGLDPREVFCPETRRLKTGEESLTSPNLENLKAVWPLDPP
In a few lines:
as §1

A further test deals with T10, ETS2 (Homo sapiens, UniProt P15036 1-469).
T10 sequence: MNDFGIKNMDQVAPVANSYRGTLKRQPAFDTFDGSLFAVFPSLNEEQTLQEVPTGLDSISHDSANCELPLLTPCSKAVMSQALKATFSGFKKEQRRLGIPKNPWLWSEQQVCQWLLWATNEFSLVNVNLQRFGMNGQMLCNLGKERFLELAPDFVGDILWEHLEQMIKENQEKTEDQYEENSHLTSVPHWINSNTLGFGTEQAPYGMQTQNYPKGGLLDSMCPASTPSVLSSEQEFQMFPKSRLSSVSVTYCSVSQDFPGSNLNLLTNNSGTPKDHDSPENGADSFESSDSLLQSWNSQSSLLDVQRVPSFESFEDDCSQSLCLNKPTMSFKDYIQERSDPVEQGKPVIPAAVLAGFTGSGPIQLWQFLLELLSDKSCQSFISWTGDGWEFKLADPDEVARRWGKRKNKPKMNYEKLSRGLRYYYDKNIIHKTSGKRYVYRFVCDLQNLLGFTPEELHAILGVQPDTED
In a few lines:
as §1

In a further test the target is T11, SPDEF (Homo sapiens, UniProt O95238 1-335).
T11 sequence: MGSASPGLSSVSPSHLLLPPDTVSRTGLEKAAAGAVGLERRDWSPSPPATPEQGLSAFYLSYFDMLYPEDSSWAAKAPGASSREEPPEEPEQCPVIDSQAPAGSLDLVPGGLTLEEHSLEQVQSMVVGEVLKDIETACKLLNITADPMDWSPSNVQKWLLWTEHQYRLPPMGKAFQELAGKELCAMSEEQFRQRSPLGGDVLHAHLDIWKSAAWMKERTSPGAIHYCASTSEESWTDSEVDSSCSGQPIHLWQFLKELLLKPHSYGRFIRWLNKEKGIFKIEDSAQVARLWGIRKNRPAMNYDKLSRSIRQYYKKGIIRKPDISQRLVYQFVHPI
The method in brief:
as §1

In a further test the target is T12, ETV7 (Homo sapiens, UniProt Q9Y603 1-341).
T12 sequence: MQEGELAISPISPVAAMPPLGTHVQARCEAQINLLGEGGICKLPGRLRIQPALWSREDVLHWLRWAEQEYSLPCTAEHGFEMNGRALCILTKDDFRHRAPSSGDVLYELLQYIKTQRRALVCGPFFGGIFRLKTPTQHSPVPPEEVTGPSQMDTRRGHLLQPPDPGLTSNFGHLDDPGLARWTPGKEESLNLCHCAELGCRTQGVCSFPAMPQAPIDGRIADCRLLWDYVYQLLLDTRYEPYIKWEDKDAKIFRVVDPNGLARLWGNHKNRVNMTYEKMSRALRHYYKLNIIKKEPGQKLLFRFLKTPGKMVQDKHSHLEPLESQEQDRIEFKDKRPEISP
In a few lines:
as §1

The target in another test is T13, ETV3 (Homo sapiens, UniProt P41162-2 1-143).
T13 sequence: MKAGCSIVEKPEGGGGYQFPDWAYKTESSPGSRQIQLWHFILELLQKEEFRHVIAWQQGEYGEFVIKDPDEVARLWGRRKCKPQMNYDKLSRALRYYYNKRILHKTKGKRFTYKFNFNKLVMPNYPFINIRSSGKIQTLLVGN
In a few lines:
as §1

A further test has as its target ETV6 (Homo sapiens, UniProt P41212 1-452). In a few lines:
as §1

ETV6, sequence (P41212 whole entry): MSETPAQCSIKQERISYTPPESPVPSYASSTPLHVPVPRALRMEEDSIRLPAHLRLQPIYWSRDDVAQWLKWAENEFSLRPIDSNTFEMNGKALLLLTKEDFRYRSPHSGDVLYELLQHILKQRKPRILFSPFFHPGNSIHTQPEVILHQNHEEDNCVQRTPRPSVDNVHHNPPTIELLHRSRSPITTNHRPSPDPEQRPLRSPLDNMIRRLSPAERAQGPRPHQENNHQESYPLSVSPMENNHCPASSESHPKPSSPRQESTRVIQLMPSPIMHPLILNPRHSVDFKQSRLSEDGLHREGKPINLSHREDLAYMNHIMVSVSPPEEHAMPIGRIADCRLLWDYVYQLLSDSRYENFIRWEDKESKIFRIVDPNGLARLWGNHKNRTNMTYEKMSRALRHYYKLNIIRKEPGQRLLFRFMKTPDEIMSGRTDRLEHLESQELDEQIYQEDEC
SPIB, sequence (Q01892 whole entry): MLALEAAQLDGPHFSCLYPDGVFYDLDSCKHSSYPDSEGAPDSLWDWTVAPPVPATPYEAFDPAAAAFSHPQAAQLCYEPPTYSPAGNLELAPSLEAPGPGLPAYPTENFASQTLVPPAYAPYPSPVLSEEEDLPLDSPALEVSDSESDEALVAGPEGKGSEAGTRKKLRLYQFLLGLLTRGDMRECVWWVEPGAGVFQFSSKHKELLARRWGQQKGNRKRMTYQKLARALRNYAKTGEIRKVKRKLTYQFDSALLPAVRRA
ETV1, sequence (P50549 whole entry): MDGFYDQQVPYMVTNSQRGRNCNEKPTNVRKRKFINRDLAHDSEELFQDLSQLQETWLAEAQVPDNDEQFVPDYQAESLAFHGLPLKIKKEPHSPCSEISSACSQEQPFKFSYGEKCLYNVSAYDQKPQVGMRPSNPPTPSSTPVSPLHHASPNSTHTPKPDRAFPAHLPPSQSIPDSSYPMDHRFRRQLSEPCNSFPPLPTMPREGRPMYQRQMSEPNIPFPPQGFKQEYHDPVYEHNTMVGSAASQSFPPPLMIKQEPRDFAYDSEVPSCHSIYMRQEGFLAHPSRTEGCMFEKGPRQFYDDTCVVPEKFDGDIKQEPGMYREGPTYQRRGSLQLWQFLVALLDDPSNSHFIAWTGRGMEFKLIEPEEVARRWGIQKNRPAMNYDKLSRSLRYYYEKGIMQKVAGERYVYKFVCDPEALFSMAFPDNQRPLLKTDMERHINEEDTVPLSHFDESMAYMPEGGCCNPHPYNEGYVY
ETV5, sequence (P41161 whole entry): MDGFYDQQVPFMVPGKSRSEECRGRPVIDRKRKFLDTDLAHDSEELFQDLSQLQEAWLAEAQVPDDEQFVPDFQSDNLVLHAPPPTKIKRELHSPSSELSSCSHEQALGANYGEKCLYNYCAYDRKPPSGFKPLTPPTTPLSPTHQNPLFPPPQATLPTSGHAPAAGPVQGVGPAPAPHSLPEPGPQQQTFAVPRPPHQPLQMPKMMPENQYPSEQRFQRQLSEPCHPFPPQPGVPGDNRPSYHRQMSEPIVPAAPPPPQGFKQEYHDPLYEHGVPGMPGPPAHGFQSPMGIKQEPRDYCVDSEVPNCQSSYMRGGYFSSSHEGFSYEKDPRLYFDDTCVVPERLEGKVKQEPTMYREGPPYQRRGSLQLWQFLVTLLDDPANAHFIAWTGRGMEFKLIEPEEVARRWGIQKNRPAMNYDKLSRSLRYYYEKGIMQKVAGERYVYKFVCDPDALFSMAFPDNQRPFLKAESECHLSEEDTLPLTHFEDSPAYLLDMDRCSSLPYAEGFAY
ELF4, sequence (Q99607 whole entry): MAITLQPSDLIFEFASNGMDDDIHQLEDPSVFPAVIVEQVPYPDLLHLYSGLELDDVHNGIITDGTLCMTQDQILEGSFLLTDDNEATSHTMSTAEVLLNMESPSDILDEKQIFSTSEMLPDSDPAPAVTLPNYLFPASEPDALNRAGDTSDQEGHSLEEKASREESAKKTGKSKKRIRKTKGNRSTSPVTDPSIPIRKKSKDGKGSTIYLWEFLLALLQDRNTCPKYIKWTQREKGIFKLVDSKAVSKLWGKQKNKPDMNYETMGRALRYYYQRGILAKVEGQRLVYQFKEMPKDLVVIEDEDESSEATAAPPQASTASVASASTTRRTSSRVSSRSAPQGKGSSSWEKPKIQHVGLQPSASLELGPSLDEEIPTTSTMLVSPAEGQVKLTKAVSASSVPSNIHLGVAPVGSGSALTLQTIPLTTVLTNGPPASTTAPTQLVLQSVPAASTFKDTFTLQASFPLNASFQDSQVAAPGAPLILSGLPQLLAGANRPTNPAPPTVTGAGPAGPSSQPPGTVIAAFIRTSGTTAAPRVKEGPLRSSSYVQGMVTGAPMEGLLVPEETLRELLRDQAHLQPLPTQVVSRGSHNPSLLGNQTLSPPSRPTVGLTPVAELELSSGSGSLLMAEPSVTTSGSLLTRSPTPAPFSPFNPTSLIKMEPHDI
ELF1, sequence (P32519 whole entry): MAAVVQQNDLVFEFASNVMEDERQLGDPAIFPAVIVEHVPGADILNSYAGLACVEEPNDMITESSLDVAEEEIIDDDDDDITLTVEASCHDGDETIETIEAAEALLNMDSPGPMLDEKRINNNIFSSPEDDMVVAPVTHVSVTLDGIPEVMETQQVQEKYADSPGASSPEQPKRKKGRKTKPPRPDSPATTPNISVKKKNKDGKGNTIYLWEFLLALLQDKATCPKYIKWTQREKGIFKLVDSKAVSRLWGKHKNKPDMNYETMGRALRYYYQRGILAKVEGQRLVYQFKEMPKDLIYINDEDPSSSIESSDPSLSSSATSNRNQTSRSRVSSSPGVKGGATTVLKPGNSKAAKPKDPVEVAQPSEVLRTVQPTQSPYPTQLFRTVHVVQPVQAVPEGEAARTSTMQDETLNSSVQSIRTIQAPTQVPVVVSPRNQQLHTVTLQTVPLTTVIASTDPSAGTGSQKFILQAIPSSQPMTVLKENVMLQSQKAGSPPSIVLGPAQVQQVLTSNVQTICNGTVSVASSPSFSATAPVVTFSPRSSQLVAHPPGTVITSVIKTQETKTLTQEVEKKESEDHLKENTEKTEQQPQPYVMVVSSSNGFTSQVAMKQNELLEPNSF

In the case of TGCCCA, the binding signal with ELK1 was 1.23 fold enrichment (6-mer frequency, TF over GST control); in the test with GABPA, 1.19 fold enrichment (6-mer frequency, TF over GST control); in the test with ERG, 1.14 fold enrichment (6-mer frequency, TF over GST control); in the test with ELF1 it was 1.16 fold enrichment (6-mer frequency, TF over GST control); in the test with EHF, 1.08 fold enrichment (6-mer frequency, TF over GST control); in the test with SPIB it was 1.12 fold enrichment (6-mer frequency, TF over GST control). Further, the binding signal with FEV was 1.21 fold enrichment (6-mer frequency, TF over GST control); with ETV5, 1.2 fold enrichment (6-mer frequency, TF over GST control); with ELF4 it was 1.2 fold enrichment (6-mer frequency, TF over GST control); in the test with ELK4, 1.25 fold enrichment (6-mer frequency, TF over GST control); in the test with ETV2, 1.1 fold enrichment (6-mer frequency, TF over GST control); with ETV1, 1.03 fold enrichment (6-mer frequency, TF over GST control). For the same sequence, the binding signal with ERF is 1.12 fold enrichment (6-mer frequency, TF over GST control); with ETV3L, 1.12 fold enrichment (6-mer frequency, TF over GST control); with ETS2, 1.12 fold enrichment (6-mer frequency, TF over GST control); in the test with SPDEF, 1.12 fold enrichment (6-mer frequency, TF over GST control); in the test with ETV7, 1.23 fold enrichment (6-mer frequency, TF over GST control); in the test with ETV3, 1.15 fold enrichment (6-mer frequency, TF over GST control). For the same sequence, the binding signal with ETV6 was 1.14 fold enrichment (6-mer frequency, TF over GST control).
